Screens deposited in PubChem BioAssay by National Center for Advancing Translational Sciences (NCATS).
The list is not random: actives were taken first. Their share in the collection is about 2.4%.
D2 ag-1 = Beta-Arrestin HTS for Positive Allosteric Modulators of the Human D2 Dopamine Receptor: Agonists | DiscoveRx PathHunter D2 beta-arrestin, luminescence, 90 min; 100% = 57 uM dopamine signal | 360,000 tested, 0.084% active | AID 624465, 2012 | activation, % (no concentration beside the values); in the data active means activation above about 40%; inconclusive means between about 15% and that limit
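DiscoveRx PathHunter D2 beta-arrestin cells (2,100/well) attached overnight, then compound-stimulated 90 min at 37 C in HBSS/10 mM HEPES/0.1% Tween-20 buffer; beta-galactosidase complementation read by luminescence after 1 h at ambient temperature. Dopamine 57 uM final (EC100) as control.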
D2 ag-2 = HTS Assay for Allosteric Agonists of the Human D2 Dopamine Receptor: Primary Screen for Agonists. HEK293 T-REx D2 cells, calcium flux agonist mode. 340,000 tested, 0.53% active. D(2) dopamine receptor (Homo sapiens), P14416. AID 485358, 2010. activation, % at 2 µM;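 active means activation over 3 SD above normal in the single-dose calcium agonist read, cut at about 30% in these data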; further: 0% is about no effect
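Tetracycline-induced HEK293 T-REx cells with force-coupled D2 receptor, plated overnight at 30 C, loaded with no-wash calcium dye. After a 10 s baseline, compound was pin-added and calcium flux read kinetically for 180 s; calcium rises flagged agonists.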
D2 PAM-1 = Beta-Arrestin HTS for Positive Allosteric Modulators of the Human D2 Dopamine Receptor: Potentiators | AID 624464, 2012 | potentiation, % (concentration not given with the values) | 360,000 tested, 0.23% active | DiscoveRx D2 beta-arrestin cells, luminescence, 90 min; 100% = 57 uM dopamine signal | D(2) dopamine receptor (Homo sapiens), P14416; in the data active means potentiation above about 50%; inconclusive means mostly about 30% to 49%
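D2 cells co-treated with compound plus 50 nM dopamine (EC20) for 90 min at 37 deg C to detect potentiation. Beta-arrestin recruitment was read as enzyme-fragment luminescence after 1 h at ambient temperature. Full response was set by 57 uM dopamine.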
D2 PAM-2 = HTS Assay for Positive Allosteric Modulators of the Human D2 Dopamine Receptor: Primary Screen for Potentiators. HEK293 T-REx D2, calcium flux, EC20 dopamine potentiation. potentiation, % at 10 µM. 340,000 tested, 0.34% active. AID 485347, 2010;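 active means potentiation over 3 SD above the plate norm, cut at about 30% in these data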; further: 0% is about no effect
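Potentiation of an EC20 dopamine calcium response measured kinetically over 180 s, after a preceding 180 s compound-only read flagging agonists. Cells: inducible Hek293 Trex D2 line, 4000/well, cultured overnight at 30 C before dye loading.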
D2 antag = HTS Assay for Allosteric Antagonists of the Human D2 Dopamine Receptor: Primary Screen for Antagonists | AID 485344, 2010 | HEK293 TREx D2 cells, calcium flux, dopamine EC80 | 340,000 tested, 2% active | inhibition, % at 10 µM | D(2) dopamine receptor (Homo sapiens), P14416; in the data active means inhibition above about 30%; inactive means below that, where a call was filed; further: 0% is about no effect
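Tetracycline-induced HEK293 TREx cells expressing D2 receptor forced-coupled to calcium signalling, loaded with no-wash calcium dye. Compounds added and calcium flux read 180 s, then dopamine added at EC80 and read a further 180 s.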
D3 ag = qHTS of D3 Dopamine Receptor Agonist: D3 Dopamine Receptor B-arrestin Agonist Confirmatory Assay; AID 720506, 2013; DiscoveRx D3 beta-arrestin cells, luminescence, 90 min; 2,300 tested, 4% active; Potency, µM (highest dose often 76.9 µM), without a hit: at the top dose activation, usual class: activators; shares compounds with D2 ag-2;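 further: potency means the concentration at half of the fitted maximal effect; 100% = dopamine control response; nearly all actives have a fitted effect of over 70% in size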
Target sequence (P35462 whole entry, looked up): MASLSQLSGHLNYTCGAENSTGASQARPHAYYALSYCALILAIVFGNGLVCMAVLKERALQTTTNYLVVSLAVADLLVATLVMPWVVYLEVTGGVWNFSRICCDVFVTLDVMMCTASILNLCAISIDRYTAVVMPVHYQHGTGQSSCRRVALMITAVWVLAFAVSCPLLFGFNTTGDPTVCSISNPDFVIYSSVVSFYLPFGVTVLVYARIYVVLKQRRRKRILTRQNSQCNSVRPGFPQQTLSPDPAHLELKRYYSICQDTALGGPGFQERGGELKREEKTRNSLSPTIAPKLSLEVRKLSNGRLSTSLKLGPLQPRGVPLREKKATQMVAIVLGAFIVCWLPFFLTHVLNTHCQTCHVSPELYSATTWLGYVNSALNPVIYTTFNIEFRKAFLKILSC
D2 ag-3 = qHTS of D3 Dopamine Receptor Agonist: D2 Dopamine Receptor B-arrestin Agonist Counterscreen | shares compounds with D2 ag-2 | DiscoveRx PathHunter D2 beta-arrestin, luminescence, 90 min; response scale: percent relative to full dopamine signal | Potency, µM (titrated, usually from 76.9 µM), without a hit: top-dose activation, hits mostly activators | 2,300 tested, 5.9% active | AID 720507, 2013; further: potency means the concentration at half of the fitted maximal effect; % of control where 0% means no effect; nearly all actives have a fitted effect of over 70% in size
Numbers without * were called inactive; ? = inconclusive; . = not tested or not shown. Unless noted, the call rests on the fitted dose curve; in most records, active means well fitted activation curve with a large enough effect; inconclusive means small, poorly fitted or top-dose-only effect; inactive means flat fitted curve, though single readings scatter.

SMILES	D2 ag-1	D2 ag-2	D2 PAM-1	D2 PAM-2	D2 antag	D3 ag	D2 ag-3
COc1cc(OC)c(OC)cc1CNc1sc2c(c1C(=O)Nc1ccccc1OC)CCC2	.	0	.	.	.	.	.
CCSc1nc2c(c(=O)[nH]1)C(C(C)C)C(C#N)=C(N)O2 (configuration not stated)	-2	45*	1	0	-10	-3%	-2%
CC(C)c1ccc(NC(=O)C2CCN(S(=O)(=O)c3cccc4nsnc34)CC2)cc1	.	0	.	.	.	.	.
CCc1cccc(C)c1NS(=O)(=O)c1c(C(=O)N2CCC(C)CC2)c(C)n(C)c1C	.	1	.	.	.	.	.
CCCOc1ccc(C(=O)N2CCN(c3ccc(N)cc3Cl)CC2)cc1	-3	31*	-3	-5	2	-3%	2%
O=C(C1COc2ccccc2O1)N1CCCC1 (configuration not stated)	-3	1	-8	-3	-6	.	.
O=C(Nc1ccnn1C1CCN(Cc2cccnc2)CC1)c1ccccc1Cl	-3	0	7	5	-7	.	.
[O-]/[N+](=C/c1ccccc1)c1ccccc1	-3	0	-8	-13	-8	2%	-3%
CC(OC(=O)c1ccc(-n2cnnn2)cc1)C(=O)Nc1ccc(F)c(F)c1F (configuration not stated)	-2	0	5	6	18	-5%	-3%
Nc1c(C(=O)CSc2n[nH]c(-c3ccccc3)n2)c(=O)[nH]c(=O)n1C1CC1	?	66*	10	-27	-8	3%	15%
O=C(CSc1ncccn1)Nc1cccc2ccccc12	-1	0	2	12	19	-2%	-3%
N#CCC(=O)Nc1ccc(C(=O)NNC(=O)CCN2CCN(c3ccccc3)CC2)cc1	?	.	-1	.	.	?	?
CCc1ccc(NC(=O)Nc2ccccc2OCc2cc(=O)n3ccccc3n2)cc1	.	1	.	-6	.	.	.
COc1cccc(N2CCN(C(=O)CN3CCSc4ccccc43)CC2)c1	.	0	.	-10	.	.	.
O=C(Nc1ccccc1)c1nc[nH]c1C(=O)NCc1ccccc1	-7	0	-9	-15	12	-11%	4%
COc1ccc(-n2c(=S)[nH]c3sc(-c4ccccc4)cc3c2=O)c(OC)c1	-4	0	-8	-4	23	.	.
COc1ccc(-n2c(Cc3cccn3C)nnc2SCC(=O)N2CCCC2)cc1	-1	59*	-4	-21	10	-2%	-2%
CN(C)S(=O)(=O)c1ccc(NC(=O)N2CCN(c3ccccc3)CC2)cc1	-7	3	-6	22	9	.	.
Cc1ccc(N2CCN(CCc3nc4cc(NS(C)(=O)=O)ccc4n3C)CC2)cc1	0	0	-36	-39	11	.	.
